B1: chr17:60770872:60770873:+_ENSG00000011028_ENST00000303375|hu_hu|hu_hu_hu_mus_True|48_78 (ssRNA)
RNA: GGGAGUUCUACAGUCCGACGAUCUCUUUAAAAAAAAAAAAAAAAAGACAAACAAUAAUAAUGGCACUCGAGAAUCAAGAACUACAAAGAAAGGGCCGCUUUGAGUUUUUGUUCACAUCGUCCUGCACUGGGACACGGGGACUGCAACAGAGGAUUGAGCAUCA
B2: chr17:60770872:60770873:+_ENSG00000011028_ENST00000303375|hu_hu|hu_hu_hu_mus_True|18_78 (ssRNA)
RNA: GGGAGUUCUACAGUCCGACGAUCUCUUUAAAAAAAAAAAAAAAAAGACAAACAAUAAUAAUGGCACUCGAGAAUCAAGAACUACAAUAGAGGGUCCGCUUUGAGUUUUUGUUCACAACAUUGUCCCCUGGGACACGGGGACUGCAACAGAGGAUUGAGCAUCA
B3: chr2:204281756:204281757:+_ENSG00000138443_ENST00000261017|hu_hu|motif|central (ssRNA)
RNA: GGGAGUUCUACAGUCCGACGAUCCUUUUCCAAGUAAGAACGUGGAGCCCACGGUGGGUCCUCUUCAGCAUAAGGAUCACGGUACUCAACCACAGCAGCUUCCUCCUCUUCGUAAUCUUCUGGAGGAGGAGGAGGUGGGGGAGACAACAGAGGAUUGAGCAUCA
B4: chr4:76721835:76721836:+_ENSG00000138768_ENST00000264904|hu_mus|hu_hu_hu_mus_True|68_78 (ssRNA)
RNA: GGGAGUUCUACAGUCCGACGAUCGUUUGGCUGGGGUUUCUGAGACGCUCUGGAAUAAACUCAUGUUUGCUAAUAAAAUCCUAGUUUCUCUAUGAAAUUCUCUUUGCCAAUCCUCUUCUCUAUUAGUUGCUUUAGUUUCUCUUUCAACAGAGGAUUGAGCAUCA
B5: chr14:62224477:62224478:+_ENSMUSG00000035235_ENSMUST00000039562|mus_hu|FALSE|FALSE (ssRNA)
RNA: GGGAGUUCUACAGUCCGACGAUCUUCAUUGAAAAUGAAAAACCCAUCUGUCACCUGUUCCCAGUAAAAAACUGAUUGUUCUAUGAAAUCGGCUGUUUUAGUCAGAUAGGAACUGAAGUUUGAAAGACAGCCUUUCCAAGUUGCCAACAGAGGAUUGAGCAUCA
B6: 31895827_31897285_3242_CDS_ENSMUSG00000042323_ENSMUST00000112095|mouse|control|control (ssRNA)
RNA: GGGAGUUCUACAGUCCGACGAUCCCAACAGCCGUACAACCAUUUUUCACCAGCUGAAUCCUCCCACAGUCUCUCAAUACACACUAUAUGUGGUUGUAGAUUGGCCUCCGCAGGUUCAACAUAGACAUAAUCUCCGACAUGAUACAACAGAGGAUUGAGCAUCA
B7: chr14:76906223:76906224:+_ENSMUSG00000022010_ENSMUST00000022587|mus_mus|FALSE|FALSE (ssRNA)
RNA: GGGAGUUCUACAGUCCGACGAUCCACUUCCUCCCUCACCGCAUACAUCAAAUGGCUUUUCACCAGAUCCAUAGCUUGCUCUAUUUUGUUGUCGAUAGCUACCACACUUGCACCAGAGCUAUUGUCAAGUCUCACGGAAGCGUUCAACAGAGGAUUGAGCAUCA
B8: chr9:108650075:108650076:+_ENSMUSG00000032601_ENSMUST00000035220|mus_mus|FALSE|FALSE (ssRNA)
RNA: GGGAGUUCUACAGUCCGACGAUCAGCAAUUUGUUUAUGUAAACAGCACAGAGGUUAAACAAAACAAAACAAAACAAAAACCUACUAAAUACAAACAACAAAAACCCUAACCCAGAUAACCUUUCCUGGCUACUACUGGAAAGACAACAGAGGAUUGAGCAUCA
B9: chr3:124025330:124025331:+_ENSMUSG00000044528_ENSMUST00000058994|mus_mus|FALSE|FALSE (ssRNA)
RNA: GGGAGUUCUACAGUCCGACGAUCGUUUAAUCUUAAUUCCCACCACCACUCAUACCGCUGCCAACCCUUAAAAACACAUUAGACAAUAACAAUAGCAAUAUUUAAAAAAGCACGACCCGUUCUGAAAAACAGAAACUCUCUAGCCAACAGAGGAUUGAGCAUCA
B10: 77377103_77377223_5427_3pUTR_ENSG00000048649_ENST00000308488|human|control|control (ssRNA)
RNA: GGGAGUUCUACAGUCCGACGAUCUACAGUCCACCCAGGCCUUAAGAAAGACCACAUUCAUUUCACUAAUAACUCUCCAUCAGACACAAUAUAUUUGAGGCCACCUUAUUACCACUGCAUAAAGCUUAUUUAAAAAAAUUUGUUCAACAGAGGAUUGAGCAUCA
B11: 39249924_39250044_1625_CDS_ENSG00000115904_ENST00000402219|human|control|control (ssRNA)
RNA: GGGAGUUCUACAGUCCGACGAUCACUCCGGUACUGUAAAGAUAUCAAUGCUGCCAUCCAAUUGUUUUUCUCUUCAGCUGACUUGGCAGAAAAUAUAACACUAUUUUCAUCUUUUAAAAUUAUUUCAAAAGCAUGCUUGUAUUCCAACAGAGGAUUGAGCAUCA
B12: chr14:76904430:76904431:+_ENSMUSG00000022010_ENSMUST00000022587|mus_mus|mus_mus_mus_hu_True|58_108 (ssRNA)
RNA: GGGAGUUCUACAGUCCGACGAUCUGCUGGAAAAAAAACCCUCGUGGAAAAAAAGAGGGAACACCAGCAGCCUUGUACAAACUAGAUAAAAUCUUCUGGCUUUCCGCAGCCCAGGGAGAAACAGAAAACGGCAGCCCUAAUUUACAACAGAGGAUUGAGCAUCA
B13: chr1:71529667:71529668:-_ENSG00000132485_ENST00000254821|hu_hu|FALSE|FALSE (ssRNA)
RNA: GGGAGUUCUACAGUCCGACGAUCUUGUCACUGGAAAUACUGUUAAGAGAAACCUUUUUAUUUUUUAAACCAGAAAACAAACUAAAGCUCAUGUGACCAGAUUUUAAUUUUGAGAAAUAAACUCCAAAAGCAUUUUAAGCCAUACAACAGAGGAUUGAGCAUCA
B14: 55618536_55618656_2401_CDS_ENSG00000126787_ENST00000247191|human|control|control (ssRNA)
RNA: GGGAGUUCUACAGUCCGACGAUCAACAUCUGAAAUUCCUUCUUUUUUGUUAGUAUUAAUAUCAUCUGCUACUCCACCAGCAAGAAGAGGCAAACUCAUUCUCUCACUGGAUAAACAAUCCACCUUCAAGUCUGUCUUAUUUACCAACAGAGGAUUGAGCAUCA
B15: chr2:32530853:32530854:+_ENSG00000119820_ENST00000437765|hu_mus|FALSE|FALSE (ssRNA)
RNA: GGGAGUUCUACAGUCCGACGAUCUUCAGAAUUCUGACCAAAAAAAAGAAAAAAAAAUCCCAGAUAACUGCAAUUACUUAAAUACAAAAAAUAUUGUUUUAAAAAGACUUUAAGCCUGCCUCUCUAUCUGGAAUGUAUAAAAUUCAACAGAGGAUUGAGCAUCA
B16: chr5:143665338:143665339:-_ENSMUSG00000029580_ENSMUST00000100497|mus_hu|FALSE|FALSE (ssRNA)
RNA: GGGAGUUCUACAGUCCGACGAUCCACCUUCACCGUUCCAGUUUUUAAAUCCUGAGUCAAGCCAAAAAAAAAAAAAAAACCAAAACAAAACAAAAAAAACAAAUAAAGCCAUGCCAAUCUCAUCUUGUUUUCUGCGCAAGUUAGCAACAGAGGAUUGAGCAUCA
B17: chr1:109605425:109605426:-_ENSG00000197780_ENST00000461096|hu_mus|FALSE|FALSE (ssRNA)
RNA: GGGAGUUCUACAGUCCGACGAUCUUUAAUCAACUCUCCGUUCUCACAAUUAAAGUACUUACAUUUCCGUCACUAGAGCACAGCCAGAAACACCUGGGCUGGCAUCGGCUCUUUAAGCCCUGCCGUUCCCACUACUGAGGCAUUCAACAGAGGAUUGAGCAUCA

The full ranking holds about 24,000 sequences; the median of “enrichment r” is about 0.99, and the highest 2% start at about 3.7. The sample as a whole holds a higher share of the highest values than the screen did.

The assay concerns the target T1, UNK ZnF1-3 (human, UniProt Q9C0B0 31-174).
T1 sequence: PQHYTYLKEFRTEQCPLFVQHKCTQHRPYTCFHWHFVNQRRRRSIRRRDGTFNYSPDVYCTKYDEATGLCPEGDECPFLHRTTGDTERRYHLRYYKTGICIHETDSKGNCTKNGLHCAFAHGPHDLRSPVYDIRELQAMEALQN
Kind of assay: nsRBNS (natural sequence RNA bind-n-seq); RBNS binding buffer (assumed for nsRBNS): 25 mM Tris pH 7.5, 150 mM KCl, 3 mM MgCl2, 0.01% Triton X-100, 500 ug/ml BSA, 20 U/ml SUPERase-In, 4 C; UNK is unkempt and MSI1 is Musashi-1; names of the RNAs are library labels; protein concentration not given here; high values mean tight binding.
Molecule B1 displayed a binding signal of 4.71 enrichment R. The same measure for B2: 4.19 enrichment R; for B3: 0.684 enrichment R; for B4: 0.621 enrichment R.

B5 had a binding signal of 0.96 enrichment R. The same measure for B6: 1.01 enrichment R; for B7: 1.04 enrichment R; for B8: 4.03 enrichment R. The same measure for B9: 4.17 enrichment R; for B10: 3.78 enrichment R. In the case of B11 it was 1.14 enrichment R. B12 returned a binding signal of 2 enrichment R. The same measure for B13: 1.66 enrichment R; for B14: 1.29 enrichment R; for B15: 4.78 enrichment R. The same measure for B16: 2.75 enrichment R.

On to B17, for which the binding signal amounted to 0.922 enrichment R.

The values are drawn from paper PMC12136788.
